The source of these data is PubChem BioAssay (NCATS).

Molecules are shown by their SMILES. Values joined by “and” are separate entries in the source; they are usually repeats but may differ in a detail not shown here. Identical values can stand only once. Results filed as inconclusive are left out. Values without a mark were called inactive. Active and inactive are the calls of the source. Calls come from the whole dose curve; as a rule, active = well fitted inhibition curve with a large enough effect; inconclusive = small, poorly fitted or top-dose-only effect; inactive = flat fitted curve, though single readings scatter.

One test has as its system ICS. The test can be described thus: qHTS profiling for inhibitors of Plasmodium falciparum proliferation (AID 504749). Particulars: P. falciparum in erythrocytes, SYBR Green DNA, 72 h; series mostly up to 28.7 µM. The gist of the method: (§1)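 Each compound contacts P. falciparum-infected red blood cells for 72 h at 37 C; lysis buffer (Tris, EDTA, saponin, Triton X, SYBR Green I) is added and fluorescence measured next morning; values normalized to controls.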
For orientation: Quantitative high-throughput screening tests each substance at several concentrations.

The next test deals with JCK. The description is as above. Conditions: P. falciparum in erythrocytes, SYBR Green DNA, 72 h; series mostly up to 28.7 µM. A digest of the protocol:
as §1

A further test concerns N140. Described as above. Conditions: P. falciparum in erythrocytes, SYBR Green DNA, 72 h; series mostly up to 28.7 µM. A digest of the protocol:
as §1

For the next test, the system named is P93_24. Described as above. Particulars: P. falciparum in erythrocytes, SYBR Green DNA, 72 h; series mostly up to 28.7 µM. The gist of the method:
as §1

Another test deals with P94_40. Described as above. Particulars: P. falciparum in erythrocytes, SYBR Green DNA, 72 h; series mostly up to 28.7 µM. The gist of the method: as §1
The subject of a further test is PAD. Described as above. Particulars: P. falciparum in erythrocytes, SYBR Green DNA, 72 h; series mostly up to 28.7 µM. The gist of the method:
as §1

The next test relates to PC15. The description is as above. Conditions: P. falciparum in erythrocytes, SYBR Green DNA, 72 h; series mostly up to 28.7 µM. A digest of the protocol: as §1
In a further test the test system is PC26. The test is described as above. Conditions: P. falciparum in erythrocytes, SYBR Green DNA, 72 h; series mostly up to 28.7 µM. A digest of the protocol:
as §1

The next test has as its system PC49. The description is as above. Conditions: P. falciparum in erythrocytes, SYBR Green DNA, 72 h; series mostly up to 28.7 µM. The gist of the method: as §1
In another test the test system is SC27B. The description is as above. Particulars: P. falciparum in erythrocytes, SYBR Green DNA, 72 h; series mostly up to 28.7 µM. The gist of the method: as §1
The test system of another test is TAB109. Described as above. Conditions: P. falciparum in erythrocytes, SYBR Green DNA, 72 h; series mostly up to 28.7 µM. A digest of the protocol:
as §1

Another test concerns TAB113. The test is described as above. Particulars: P. falciparum in erythrocytes, SYBR Green DNA, 72 h; series mostly up to 28.7 µM. The gist of the method: as §1
For a further test, the system named is TAB165. Described as above. Particulars: P. falciparum in erythrocytes, SYBR Green DNA, 72 h; series mostly up to 28.7 µM. The gist of the method:
as §1

For another test, the system named is W2. Described as above. Particulars: P. falciparum in erythrocytes, SYBR Green DNA, 72 h; series mostly up to 28.7 µM. The gist of the method:
as §1

A further test deals with KB-3-1. The test is described as follows: Cytotoxic Profiling of Annotated Libraries Using Quantitative High-Throughput Screening (AID 1296008). For max response: % is set by controls: 0 for no effect and ±100 for the full control effect. Particulars: Five cell lines viability, CellTiter-Glo ATP luminescence, 48-72 h; max response: hits give low values. The gist of the method: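 Cells exposed to compounds for 48 or 72 hr at 37 degrees Celsius. Viability read as ATP-coupled luminescence with CellTiter-Glo after 10 min at room temperature.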
Note: nearly all actives have a fitted effect of over 60% in size.
Potency is the fitted concentration of half-maximal effect.

For `CC(C)CCC[C@@H](C)[C@H]1CC[C@H]2[C@@H]3CC=C4C[C@@H](O)CC[C@]4(C)[C@H]3CC[C@]12C`, the Potency entry with ICS, in the test on JCK, in the test with N140, in the test with P93_24, with P94_40 and with PAD was “inactive” throughout. Also, the Potency result in the test with PC15, in the test with PC26, in the test with PC49, in the test with SC27B, in the test with TAB109 and in the test on TAB113 was “inactive” each time. In addition, the Potency result in the test on TAB165 and with W2 was “inactive” each time. Moreover, the max response in the test with KB-3-1 was -10.6%.
In the case of `FCOC(C(F)(F)F)C(F)(F)F`, the Potency entry with ICS, in the test on JCK, in the test with N140, in the test on P93_24, with P94_40 and with PAD was “inactive” each time. In addition, the Potency result in the test on PC15, with PC26, in the test on PC49, with SC27B, in the test on TAB109 and in the test on TAB113 was “inactive” throughout. For the same compound, the Potency entry in the test with TAB165 and in the test with W2 was “inactive” in each case. The max response in the test with KB-3-1 is 6.78%.
As for `CC1(O)CCC(C(C)(C)O)CC1` (stereo not given), the Potency result in the test on ICS, in the test with JCK, in the test on N140, with P93_24, in the test with P94_40 and in the test on PAD was “inactive” throughout. Also, the Potency result in the test on PC15, in the test on PC26, with PC49, in the test on SC27B, in the test with TAB109 and in the test on TAB113 was “inactive” in each case. Besides, the Potency entry in the test on TAB165 and with W2 was “inactive” in each case. In addition, the max response in the test on KB-3-1 is -9.81%.
As for `Cc1ncc[nH]1`, the Potency entry in the test with ICS, with JCK, with N140, with P93_24, in the test with P94_40 and in the test on PAD was “inactive” throughout. Besides, the Potency entry in the test on PC15, with PC26, in the test with PC49, in the test on SC27B, in the test on TAB109 and in the test with TAB113 was “inactive” each time. Moreover, the Potency result in the test on TAB165 and in the test with W2 was “inactive” in each case. The max response in the test with KB-3-1 was 3.25%.
With `CN=C1C=CC(=C(c2ccc(N(C)C)cc2)c2ccc(N(C)C)cc2)C=C1`, the Potency is 398 nM (active) in the test with ICS; 2510 nM (active) in the test on JCK; 708 nM (active) with N140; 891 nM (active) with P93_24; 1000 nM (active) in the test with P94_40; 1000 nM (active) with PAD. Besides, the Potency was 1000 nM (active) in the test on PC15; 1690 nM (active) with PC26; 1410 nM (active) in the test on PC49; 1000 nM (active) with SC27B; 891 nM (active) in the test on TAB109; 891 nM (active) in the test with TAB113. The Potency in the test on TAB165 was 891 nM (active); in the test with W2 it was 151 nM (active); in the test on KB-3-1 it was 7310 nM (active).
On to `C=C1C(CCl)(CCl)C2(Cl)C(Cl)C(Cl)C1(Cl)C2(Cl)Cl` (stereo not given), for which the Potency in the test on ICS was 355 nM (active); in the test with JCK, 10000 nM (active); in the test with N140, 2000 nM (active); in the test on P93_24 it was 2000 nM (active); in the test on P94_40 it was 2510 nM (active); with PAD, 708 nM (active). In addition, the Potency in the test with PC15 is 2000 nM (active); in the test on PC26 it was 1900 nM (active); with PC49, 3980 nM (active); in the test with SC27B, 1780 nM (active); in the test with TAB109, 3160 nM (active); in the test on TAB113, 2820 nM (active). The Potency with TAB165 is 1780 nM (active); with W2, 849 nM (active). In the test on KB-3-1, the max response is 3.52%.
In the case of `CC1=CCC2CC1C2(C)C` (stereo not given), the Potency result in the test on ICS, with JCK, with N140, with P93_24, with P94_40 and with PAD was “inactive” throughout. Besides, the Potency result with PC15, in the test with PC26, in the test on PC49, in the test on SC27B, in the test on TAB109 and with TAB113 was “inactive” in each case. Also, the Potency result in the test with TAB165 and in the test with W2 was “inactive” throughout. For the same compound, the max response with KB-3-1 was 16.6%.
For `OCCCNc1ccccc1`, the Potency result in the test on ICS, in the test on JCK, with N140, in the test on P93_24, with P94_40 and in the test on PAD was “inactive” throughout. Also, the Potency result in the test on PC15, in the test with PC26, in the test on PC49, with SC27B, in the test on TAB109 and with TAB113 was “inactive” each time. Further, the Potency entry with TAB165 and in the test on W2 was “inactive” throughout. Besides, the max response in the test on KB-3-1 is 2.06%.
With `NCC[C@H](O)C(=O)N[C@@H]1C[C@H](N)[C@@H](O[C@H]2O[C@H](CN)[C@@H](O)[C@H](O)[C@H]2O)[C@H](O)[C@H]1O[C@H]1O[C@H](CO)[C@@H](O)[C@H](N)[C@H]1O`, the Potency result in the test with ICS, in the test on JCK, in the test on N140, in the test on P93_24, in the test on P94_40 and in the test with PAD was “inactive” each time. Further, the Potency result in the test on PC15, in the test on PC26, in the test on PC49, in the test with SC27B, in the test with TAB109 and in the test with TAB113 was “inactive” throughout. Also, the Potency result in the test on TAB165 and with W2 was “inactive” throughout. Moreover, the max response with KB-3-1 is 3.67%.
With `O=C(O)CCCC/C=C(\c1ccccc1)c1cccnc1`, the Potency result with ICS, with JCK, with N140, in the test with P93_24, in the test with P94_40 and in the test on PAD was “inactive” in each case. The Potency entry in the test with PC15, with PC26, with PC49, in the test on SC27B, in the test with TAB109 and in the test with TAB113 was “inactive” throughout. For the same compound, the Potency result with TAB165 and in the test with W2 was “inactive” each time. Also, the max response in the test on KB-3-1 is -9.78%.
As to `CCCCC(CC)CCC(CC(C)C)OS(=O)(=O)O` (stereo not given), the Potency result in the test with ICS, in the test on JCK, in the test on N140, with P93_24, with P94_40 and in the test with PAD was “inactive” each time. In addition, the Potency entry in the test on PC15, in the test with PC26, in the test on PC49, in the test on SC27B, with TAB109 and in the test on TAB113 was “inactive” each time. The Potency entry with TAB165 and with W2 was “inactive” in each case. The max response in the test with KB-3-1 was 11% and -8.89%.
Take `OCl`: the Potency entry in the test with ICS, with JCK, in the test on N140, in the test on P93_24, in the test on P94_40 and with PAD was “inactive” throughout. The Potency result with PC15, in the test on PC26, in the test with PC49, in the test on SC27B, in the test on TAB109 and in the test with TAB113 was “inactive” each time. The Potency entry in the test on TAB165 and with W2 was “inactive” each time. In addition, the max response in the test with KB-3-1 is 19.8%.
In the case of `CN[C@@H]1[C@H](O[C@H]2[C@H](O[C@H]3[C@H](O)[C@@H](O)[C@H](N=C(N)N)[C@@H](O)[C@@H]3N=C(N)N)O[C@@H](C)[C@]2(O)C=O)O[C@@H](CO)[C@H](O)[C@H]1O`, the Potency result with ICS, in the test with JCK, with N140, in the test with P93_24, in the test on P94_40 and in the test with PAD was “inactive” throughout. The Potency result with PC15, with PC26, in the test on PC49, in the test with SC27B, in the test with TAB109 and in the test on TAB113 was “inactive” each time. The Potency result with TAB165 and in the test with W2 was “inactive” in each case. The max response with KB-3-1 was 22.5%.
